SW480 rerep: A quantitative high throughput screen for small molecules that induce DNA re-replication in SW480 colon adenocarcinoma cells; actives 1.8% (n = 340,000); Potency, µM (highest dose often 46.1 µM), hits mostly activators; SW480 DNA re-replication, Hoechst DNA content imaging, 48 h; further: nearly all actives have a fitted effect of over 55% in size
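250 cells/well; 23 nL cpd via pin tool; 48 hr, 37 C, 5% CO2; Hoechst 40 min; imager read of total nuclear intensity, ex 405/em 500-530 nm.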
ELG1 DNA repair: qHTS screen for small molecules that inhibit ELG1-dependent DNA repair in human embryonic kidney (HEK293T) cells expressing luciferase-tagged ELG1; actives 2.3% (n = 330,000); HEK293T ELG1-luciferase reporter, luminescence, 16 h; DNA damage induced by 5-fluorouridine; Potency, µM (titrated, usually from 46.1 µM), most hits filed as inhibitors; AID 504467, 2011; further: nearly all actives have a fitted effect of over 55% in size
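Cells (2,000 per well) received 5-fluorouridine plus test compound or DMSO and were incubated 16 hr at 37 °C, 5% CO2. Luciferase activity was read by luminescence 30 min after ONE-Glo addition; signal suppression marked inhibition of damage-induced ELG1 function.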
KB-V1 MDR tox: qHTS assay for MDR1-selective chemotherapeutics: Primary screen using the drug-selected MDR subline cells KB-V1. Potency, µM (doses to about 46.1 µM), most hits filed as cytotoxic. actives 3.4% (n = 400,000). KB-V1 MDR cells viability, CellTiter-Glo, 72 h; further: nearly all actives have a fitted effect of over 60% in size
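Drug-selected KB-V1 cells, grown in DMEM lacking phenol red with 10% FBS, receive compound titrations; after three days at 37 degrees C, surviving cell ATP is quantified by CellTiter-Glo luminescence and responses normalized and curve-fitted.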
MCF10A rerep: A quantitative high throughput screen for small molecules that induce DNA re-replication in MCF 10a normal breast cells. Potency, µM (highest dose often 46.1 µM), most hits filed as activators. actives 2.9% (n = 350,000). MCF 10A DNA re-replication, Hoechst nuclear intensity, 48 h; further: nearly all actives have a fitted effect of over 50% in size
KB-3-1 cytotox: qHTS assay for MDR1-selective chemotherapeutics: Primary screen using the parental adenocarcinoma cell KB-3-1; Potency, µM (doses to about 46.1 µM), hits mostly cytotoxic; AID 1347075, 2019; KB-3-1 viability, CellTiter-Glo ATP luminescence, 72 h; actives 1.4% (n = 400,000); further: nearly all actives have a fitted effect of over 60% in size
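Screening of KB-3-1 cells (DMEM, 10% FBS, phenol-red free) ran from lowest to highest compound concentration; after 72 h at 37 °C viability was read luminescently and curves fitted.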
A number is an active result; - = inactive; ? = inconclusive; . = no result shown; [ ] = remark or other dose. Compounds with a hit are over-represented: about 8.2% of the library has one in this group of screens. The call rests on the fitted dose curve; in most records, active means well fitted curve in the direction sought with a large enough effect; inconclusive means small, poorly fitted or top-dose-only effect, or another doubt; inactive means no such curve, though single readings can be large; an effect the other way counts as inactive or inconclusive.

SMILES	SW480 rerep	ELG1 DNA repair	KB-V1 MDR tox	MCF10A rerep	KB-3-1 cytotox
COC(=O)c1ccc(NC(=O)Cn2ccn3nc(-c4ccc(OC)cc4)cc3c2=O)cc1	.	.	-	.	-
O=C(NNC(=O)c1ccc(SCC2CCCO2)c([N+](=O)[O-])c1)c1ccc(Cl)c([N+](=O)[O-])c1 (centres undefined)	-	-	-	?	-
CC(C)[C@H]1COCCS(=O)(=O)N1Cc1cccc([N+](=O)[O-])c1	.	.	-	.	-
COC(=O)c1ccc(NC(=O)CC2C(=O)N(c3cccc(F)c3)C(=O)N2CC(C)C)cc1 (centres undefined)	.	.	-	.	-
COc1cc(Cl)c(CNC[C@H]2O[C@@H](n3cnc4c(N)ncnc43)[C@H](O)[C@@H]2O)c(Cl)c1O	-	?	-	7.31µM	-
COc1ccc(CNC(=O)c2cccn2-c2nnc(N3CCCCC3)s2)c(OC)c1	.	.	-	.	-
CCSc1nc(-c2ccc(OC)cc2)cc(-c2ccccc2)c1C#N	-	-	-	?	-
CN1C(=O)C(O)(CC(=O)c2ccccn2)c2cc(Br)ccc21 (centres undefined)	?	-	7.3µM	?	?
Clc1ccc(Nc2ncnc3c2cnn3-c2ccccc2)cc1	-	?	?	-	-
CCN(Cc1ccccc1)S(=O)(=O)CCNC(=O)c1ccc(OC)cc1	-	-	-	-	-
Cc1cc(NC(=O)CN2CCN(S(=O)(=O)c3ccc(Cl)cc3)CC2)no1	-	-	16µM	-	-
O=C(c1ccccc1)c1ccccc1C(=O)c1ccccc1	?	-	-	-	-
CC[n+]1c(/C=C2/C=C(C)CC(C)(C)C2)sc2ccc(OC)cc21	?	-	-	16µM	21µM
O=P(NCc1ccccc1)(OCc1ccccc1)OCc1ccccc1	-	.	9.2µM	-	-
CC(C)OC(=O)/C(=C\c1ccccc1)NC(=O)c1ccccc1	-	-	-	-	-
O=C(O)CSc1ncnc2sc3c(c12)CCCC3	-	?	-	-	-
COc1ccc(Cl)cc1NC(=O)CN(C)CC(=O)Nc1ccccc1-c1ccccc1	-	?	9.2µM	?	-
Cc1ccc2nc(N3C(=O)C(O)=C(C(=O)c4ccc(C)o4)C3c3ccc(O)cc3)sc2c1 (centres undefined)	-	?	?	?	-
CC(C)(C)c1ccccc1NC(=O)Nc1nc(C(N)c2ccccc2Cl)cs1 (centres undefined)	.	.	-	.	-
C=CS(=O)(=O)N(Cc1ccccc1Br)[C@H](CO)Cc1ccccc1	?	.	?	16µM	?
CNC(=O)C1C(=S)NC(N)=C(C#N)C1c1ccccc1 (centres undefined)	3.3µM	-	-	?	-
O=C(Cn1cc(C(F)(F)F)ccc1=O)N/N=C/c1ccccc1O	5.8µM	18.3µM	-	-	-
COc1ccc(C(=O)C=CNNC(=O)c2ccc(Cl)cc2)cc1	3.66µM	-	?	5.8µM	?
COc1cccc(-c2nnc(NC(=O)c3ccc(S(=O)(=O)N4CCOCC4)cc3)o2)c1	?	?	?	-	5.8µM
COCCn1c(-c2cccs2)csc1=Nc1cccnc1	-	?	-	-	-
SMILES	SW480 rerep	ELG1 DNA repair	KB-V1 MDR tox	MCF10A rerep	KB-3-1 cytotox
O=C(NNC(=O)c1cccc2ccccc12)c1ccc(-c2ccccc2)cc1	-	-	?	?	?
COc1ccc(N2CCN(c3nc4c(C)cccn4c(=O)c3/C=C(\C#N)C(N)=O)CC2)cc1	-	13µM	-	-	-
CC1CCCCC1NC(=O)CN1CCN(S(=O)(=O)c2ccc(Br)s2)CC1 (centres undefined)	-	-	9.2µM	-	?
COc1ccc(OC)c(NC(=S)NCCSc2ccc(C)cc2)c1	-	-	23µM	-	-
CCC(=O)Nc1nnc(-c2cccs2)s1	-	?	-	-	-
Cc1cccc2cc3c(N)c(C(=O)Nc4ccc(N5CCOCC5)cc4)sc3nc12	-	?	-	?	-
CC(C)N(C(=O)CN(C#N)c1nc(N(C)C)nc(N(C)C)n1)c1ccccc1	-	-	6.5µM	-	-
Cn1c(=O)c2cc(NC(=O)NCc3ccccc3)ccc2n1Cc1ccc(Cl)cc1	.	.	-	.	-
Cc1oc(-c2ccc3c(c2)OCCO3)cc1C(=O)NCC(=O)O	-	?	-	-	-
COc1cccc(Cn2nc3c4cc(F)ccc4n(Cc4ccc(F)cc4)cc-3c2=O)c1	-	-	-	?	-
O=S(NCc1ccco1)C12CC3CC(CC(C3)C1)C2 (centres undefined)	-	-	-	21µM	-
O=C(CSC1CS(=O)(=O)c2cc([N+](=O)[O-])ccc21)NNC(=O)c1ccc(Cl)cc1 (centres undefined)	-	-	?	-	-
O=C(Nc1ccc(N2CCOCC2)c(S(=O)(=O)Nc2ccccc2Cl)c1)c1ccc(=O)[nH]n1	-	.	-	-	?
Cc1nc([N+](=O)[O-])c(Br)n1Cc1ccc(Cl)c(Cl)c1	?	?	?	21µM	?
Cc1cccc(N2C(=O)CC(Sc3nc(C)c4c(n3)CCCC4)C2=O)c1 (centres undefined)	5.8µM	-	16µM	-	-
CCN(C(=O)c1coc(=O)c2ccccc12)c1ccccc1C	.	.	-	.	-
COc1ccc(N2C(=O)/C(=C\c3ccco3)N=C2SCC(=O)NC(C)C)cc1Cl	-	?	-	-	-
Cc1ccc2nc(NCc3ccccc3)c(C#N)cc2c1	?	-	-	14.6µM	-

Compound activity (PubChem)
